According to PubChem BioAssay AID1376 (SRMLSC, 2008):
Hit rate of the full screen: of about 220,000 compounds, about 530 (0.24%) were called active. The list comes from a sample in which actives are over-represented; it also holds similar structures and randomly drawn compounds. Measured potencies and affinities stand elsewhere. Unmarked numbers belong to inactive results. Rule as the data show it: active = inhibition above about 13%; inconclusive = no clear call, values can overlap the other calls; inactive = below that.

Molecular target: Bifunctional protein GlmU (Mycobacterium tuberculosis (strain ATCC 25618 / H37Rv)) (UniProt P9WMN3)
Test: inhibition of mycobacterial GlmU enzyme – biochemical, glucosamine-1-phosphate acetyltransferase (AID 1376);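 also: 0% = complete reaction with vehicle and 100% = reaction without substrate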
Conditions: M. tuberculosis GlmU acetyltransferase enzyme assay; active compounds read high;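 tested at 30 µM in the primary screen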

Sequence of Bifunctional protein GlmU (Mycobacterium tuberculosis (strain ATCC 25618 / H37Rv)) (P9WMN3 whole entry, looked up): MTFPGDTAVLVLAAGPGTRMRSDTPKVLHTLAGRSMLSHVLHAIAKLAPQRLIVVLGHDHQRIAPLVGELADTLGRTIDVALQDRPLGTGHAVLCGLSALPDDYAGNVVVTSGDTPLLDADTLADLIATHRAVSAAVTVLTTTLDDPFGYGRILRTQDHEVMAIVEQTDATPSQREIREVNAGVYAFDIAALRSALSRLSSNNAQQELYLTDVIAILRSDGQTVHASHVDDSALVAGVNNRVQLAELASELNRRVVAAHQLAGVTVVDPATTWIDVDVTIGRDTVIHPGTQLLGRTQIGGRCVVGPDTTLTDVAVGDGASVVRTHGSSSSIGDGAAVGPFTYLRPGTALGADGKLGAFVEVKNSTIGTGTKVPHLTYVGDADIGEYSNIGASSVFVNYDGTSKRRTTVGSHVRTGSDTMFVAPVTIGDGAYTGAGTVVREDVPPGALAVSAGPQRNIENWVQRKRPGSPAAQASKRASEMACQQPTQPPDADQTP

Row | SMILES | inhibition
1 | Nc1ncnc2c1ncn2[C@@H]1O[C@H](CO)[C@@H](O)[C@H]1O | -4.56%
2 | Cc1ccc(C2C(C(=O)c3cccs3)=C(O)C(=O)N2c2nnc(C)s2)cc1 (stereo unspecified) | 2.85%
3 | CNC(=O)c1nnsc1S(=O)(=O)c1ccc(Cl)cc1 | 11.5%
4 | Cc1ccc(OCc2ccc(C(=O)Nc3nc4ccccc4n3Cc3ccccc3)o2)c([N+](=O)[O-])c1 | -4.38%
5 | O=S(=O)(c1ccc(-c2nc3ccccc3s2)cc1)N1CCCC1 | 2.5%
6 | Cc1ccc(NC(=O)CC2COc3ccccc3O2)cc1 (stereo unspecified) | -0.6%
7 | CN1C(=O)NC(=O)/C(=C/c2ccc([N+](=O)[O-])s2)C1=O | -1.9%
8 | CCOC(=O)CSC1=C(C#N)C(c2ccccc2OCC)C(C(=O)OCC)C(=O)N1 (stereo unspecified) | 13.2% (active)
9 | N/N=C1\CCCc2c1[nH]c1ccc([N+](=O)[O-])cc21 | 0.8%
10 | COc1cc(/C=C2/C(=N)N3C(c4ccccc4)=CSC3=NC2=O)ccc1OCC(=O)O | 14.6% (active)
11 | O=C(Nc1ccc(SC(F)F)cc1)c1ccc(F)cc1 | 2.04%
12 | Cc1ccc2c(c1)sc1nc(=O)n(-c3cccc(Cl)c3)c(=O)n12 | 38.6% (active)
13 | O=C(CSc1ccc(Cl)cc1)NN=C1CCCCCC1 | 0.28%
14 | Cc1cc(N2CCN(C(=O)c3ccco3)CC2)n2nc(-c3cccc(F)c3)cc2n1 | -0.85%
15 | COc1ccc(/C=N/c2c(-c3ccc(OC)cc3)nc3n2CCS3)cc1 | -0.71%
16 | COc1ccc(-c2c3c(=O)n(C)c(=O)n(C)c3cn2-c2ccc(O)cc2)cc1 | -0.66%
17 | COc1ccc(-n2c3c(cc(C(=O)N4CCC(C)CC4)c2=O)C(=O)CC(C)(C)C3)cc1 | 0.29%
18 | COc1ccc2c(c1)CCc1c(C(=O)N3CCCCCC3)noc1-2 | 0.33%
19 | CCCCNC(=O)c1ccc(S(=O)(=O)c2ccc(Cl)cc2)c(NC(C)=O)c1 | 14% (active)
20 | O=C1/C(=C\c2ccco2)SC(=S)N1c1ccccc1 | 8%
21 | CCOC(=O)CN1C(=O)S/C(=C/c2ccc(O)c([N+](=O)[O-])c2)C1=O | 6.11%
22 | COC(=O)c1cc(C#N)c(Oc2ccccc2)nc1C | 0.33%
23 | O=C(COc1ccc(Cc2ccccc2)cc1)c1ccc(F)cc1 | -3.15%
24 | CCN(CC)S(=O)(=O)c1ccc(N2CCOCC2)c(NC(=O)CC(C)(C)C)c1 | 11.6%

Row | SMILES | inhibition
25 | O=C(COC(=O)C12CC3CC(CC(C3)C1)C2)NCCc1ccccc1 | 5.26%
26 | Cc1ccc(-c2c(C)n([O-])c3c([n+]2=O)CCC3)o1 | 1.5%
27 | CCC(C)(NC(=O)CNC(C)=O)C(=O)NC1CCCCC1 (stereo unspecified) | 17.3% (active)
28 | Cc1cccc(-n2c(C)cc(/C=C3/C(=N)N4C(c5ccccc5)=CSC4=NC3=O)c2C)c1 | 1.75%
29 | CC(=O)NC1=NC(=O)/C(=C/c2cc(C)n(-c3ccc(NC(C)=O)cc3)c2C)S1 | 3.45%
30 | O=C1CN=C(c2ccc(F)cc2)c2oc3ccccc3c2N1 | 0.53%
31 | CCN(CC)CCN(Cc1cc2cc3c(cc2[nH]c1=O)OCCO3)C(=O)NC1CCCCC1 | 4.4%
32 | Cc1cccc(-n2c(-c3ccco3)nc3ccccc3c2=O)n1 | -2%
33 | CCN(CC)c1ccc(/C=N/N=C(c2ccccc2)c2ccccc2)c(O)c1 | 6.73%
34 | CCOC(=O)c1cc(-c2ccc(F)cc2)n(CC(=O)Nc2nccs2)c1C | -5.76%
35 | CC(=O)Nc1ccc(Nc2nc(C)c([N+](=O)[O-])c(Nc3ccc(NC(C)=O)cc3)n2)cc1 | -3.57%
36 | Cc1nn(-c2ccccc2)c(Cl)c1/C=N/Nc1ccc(Cl)c(C(=O)O)c1 | -0.65%
37 | CCOc1ccccc1CNc1ccc(O)cc1 | 12.9% (active)
38 | C#CC[N+](C)(C)CCCCCCCCCC | -5.84%
39 | CC(C)(O)C#Cc1ccc(CN2CCN(Cc3ccccc3)C(CCO)C2)s1 (stereo unspecified) | 3.34%
40 | CC(C)CC12CN3CCN(CC(C3)/C1=N/O)C2 | 0.59%
41 | CC(=O)CSc1ccc(-c2nc3cc(C)c(C)cc3[nH]2)cn1 | 8.32%
42 | Cc1ccc(-n2nc3c(c2NC(=O)c2cccs2)CSC3)cc1 | 19.6% (active)
43 | CSC1=NSC2=NC(=O)/C(=C/c3coc4ccc(O)cc4c3=O)C(=N)N12 | 21.3% (active)
44 | Cc1cc(NC(=O)Cc2ccccc2)c2ccccc2n1 | -0.11%
45 | CCOC(=O)C1=C(C)N(C)C(=O)NC1c1c(C)nn(-c2ccc(C)cc2)c1Cl (stereo unspecified) | 3.87%
46 | CC(=O)Nc1cccc(OCc2ccc(S(=O)(=O)Cc3ccccc3)cc2)c1 | -12.3%
47 | O=C(O)CCCCCCCC(=O)O | -3.59%
48 | CC1CN(C(=O)c2ccncc2)CC(C)O1 (stereo unspecified) | 2.56%

Row | SMILES | inhibition
49 | CC(=O)Nc1cccc(NC(=O)c2ccc([N+](=O)[O-])cc2Cl)c1 | -7.61%
50 | Cc1cccc(Oc2ccc(NC(=O)c3ccccc3C(=O)O)cc2)c1 | 1.43%
51 | CCOc1ccc(/C=C2/SC(=O)NC2=S)cc1 | -3.11%
52 | COCCn1c(Cc2ccccc2)nnc1SCC(=O)Nc1ccccc1 | 2.41%
53 | O=C(CSc1nc2ccccc2n1CCc1ccccc1)c1ccc(O)c(O)c1 | 23.3% (active)
54 | O=C(NNC(=S)NC(=O)c1cccnc1)c1ccc(Cl)cc1 | -3.46%
55 | C=CCn1c(O)c(C=Nc2c(C)n(C)n(-c3ccccc3)c2=O)c(=O)[nH]c1=O | -2.53%
56 | CS(=O)(=O)C1=NSC2=NC(=O)/C(=C\c3ccc(-c4ccccc4)o3)C(=N)N21 | -0.37%
57 | COc1ccc(F)cc1S(=O)(=O)Nc1ccc2c(c1)OCCO2 | 2.41%
58 | CCCCOc1ccc(C(=O)N2CC(C)OC(C)C2)cc1 (stereo unspecified) | 6.38%
59 | CCn1ncc(NC(=S)Nc2ccc3c(c2)OCO3)c1C(N)=O | -0.08%
60 | COc1cccc(N=Nc2c(=O)[nH]n3c(=O)c4c([nH]c23)CCC4)c1 | 5.17%
61 | Cc1cc(C)c(C#N)c(SC2CCCCC2=O)n1 (stereo unspecified) | 0.86%
62 | Cc1c(Br)c(=O)oc2c(C)c(O)ccc12 | -1.97%
63 | CC(=O)c1ccc(N2CCN(C(=O)Nc3cccc(F)c3)CC2)cc1 | -1.45%
64 | CC(C)NC(=O)CSc1nnc2sc3ccccc3n12 | 7.28%
65 | COC(=O)Cc1c(O)ccn(Cc2ccc3c(c2)OCO3)c1=O | -0.24%
66 | CCOC(=O)C1=C(C)N(C)C(=O)NC1c1c(C)nn(-c2ccccc2)c1C (stereo unspecified) | -0.97%
67 | O=C(O)c1ccccc1C(=O)Nc1ccc(Oc2ccccc2)cc1 | 0.7%
68 | CCOc1cccc(NC(=O)/C(C#N)=C/c2cccnc2)c1 | 13.3% (active)
69 | O=C(c1ccccc1)c1ccccc1C(=O)N1CCCC1 | 13.3% (active)
70 | Cc1cc(C)n2nc(C(=O)NCc3ccccc3)nc2n1 | -3.46%
71 | O=C1CN(/N=C/c2ccc([N+](=O)[O-])o2)C(=O)N1 | 0.61%
72 | CN1CCSc2ccc(C(=O)Nc3cc(F)ccc3F)cc21 | -5.68%

Row | SMILES | inhibition
73 | CCOc1ccc(S(=O)(=O)N2CCN(C(=S)NC3CC3)CC2)cc1 | 4.79%
74 | O=c1c2ccccc2nc(N2CCCC2)n1-c1ccccc1 | 13.9% (active)
75 | Cc1sc2nc(SCc3ccccc3)n(Cc3ccco3)c(=O)c2c1C | -1.04%
76 | O=c1c(C(c2ccc(Cl)cc2)c2c(O)nc3n(c2=O)CCS3)c(O)nc2n1CCS2 | 9.88%
77 | COc1ccc(CNC(=O)Nc2ccc3c(c2)N(C)C(=O)CS3)cc1 | -4.33%
78 | COc1ccc(N2C(=O)CC(C3CCCO3)C2=O)cc1 (stereo unspecified) | 6.39%
79 | COc1ccc2c(c1)c(C(=O)CN1CCOCC1)c(C)n2C | 5.7%
80 | COC(=O)C1(CO)NC(c2cccs2)C2C(=O)N(c3ccccc3)C(=O)C21 (stereo unspecified) | -2.08%
81 | O=C(CC1Sc2ccccc2NC1=O)Nc1cccc(-c2nnc3n2CCCCC3)c1 (stereo unspecified) | 14.3% (active)
82 | COCC(C)n1c(C)cc(C(=O)CSc2nnc(Nc3ccccc3F)s2)c1C (stereo unspecified) | 1.64%
83 | CCn1c(C)nc2cc(C(=O)N/N=C/c3cccc(OC)c3O)ccc21 | 1.22%
84 | C/C(Cl)=C/Cn1c(NCCCn2ccnc2)nc2c1c(=O)[nH]c(=O)n2C | -3.26%
85 | CCOc1ccc(NC(=O)Cn2sc3nc(C)cc(C)c3c2=O)cc1 | 14.9% (active)
86 | O=C1NC(=Nc2ccccc2)S/C1=C\C=C\c1ccco1 | 14.8% (active)
87 | CCn1ncc(/C=C2/SC(=S)NC2=O)c1C | 11.3%
88 | CCOC(=O)CSc1nc(C)c(C(C)=O)cc1C(N)=O | 1.16%
89 | CNc1cc(Cl)c2nonc2c1[N+](=O)[O-] | 11.9%
90 | CC(C)=CC(=O)NCc1c(Cl)cccc1-n1cccc1 | 23.8% (active)
91 | CCCCC(=O)Nc1ncc(Br)s1 | 0.1%
92 | NC(=O)[C@@H]1CC2(CC(c3cccc(NC(=O)COc4ccc(Cl)cc4)c3)=NO2)CN1C(=O)COc1ccc(Cl)cc1 (stereo partly specified) | 3.68%
93 | Clc1ccc(N=c2ssnc2Cl)cc1 | 19.9% (active)
94 | CCCCn1c(-c2csc(C(C)C)c2)n[nH]c1=S | -1.43%
95 | O=C(Nc1ccccc1)c1nnsc1S(=O)(=O)c1ccc(Cl)cc1 | 6.59%
96 | CC1=CC(C)C(C(=O)O)C(C(=O)O)C1 (stereo unspecified) | 4.72%
